# About 83,000 compounds went through this panel and 20% of them were active in at least one assay; those are over-represented in the sample as a whole.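 Assay: single dose, 48 h. Readout: percent growth (0 = no net growth; negative = cell death). Active: <10.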 Unmarked numbers belong to inactive results. The source made the active and inactive calls.
# Experiments:
# Test in all cases: NCI-60 one-dose screen, 48 h (100 = growth as untreated, 0 = no growth, -100 = all killed)
# Settings in all cases: 10 µM unless noted
# HCT-15 colon = test system: HCT-15 colon
# HT29 colon = test system: HT29 colon
# SNB-75 CNS = test system: SNB-75 CNS
# SNB-19 CNS = test system: SNB-19 CNS
# U251 CNS = test system: U251 CNS
# PC-3 prostate = test system: PC-3 prostate
# SK-MEL-5 melanoma = test system: SK-MEL-5 melanoma
# UACC-62 melanoma = test system: UACC-62 melanoma
# LOX IMVI melanoma = test system: LOX IMVI melanoma
# SK-MEL-28 melanoma = test system: SK-MEL-28 melanoma
# SK-MEL-2 melanoma = test system: SK-MEL-2 melanoma
# EKVX NSCLC = test system: EKVX NSCLC
# SN12C renal = test system: SN12C renal
# UO-31 renal = test system: UO-31 renal
# TK-10 renal = test system: TK-10 renal
# ACHN renal = test system: ACHN renal
# CAKI-1 renal = test system: CAKI-1 renal
# CCRF-CEM leukemia = test system: CCRF-CEM leukemia
# MOLT-4 leukemia = test system: MOLT-4 leukemia
# A498 renal = test system: A498 renal
SMILES,growth (HCT-15 colon),growth (HT29 colon),growth (SNB-75 CNS),growth (SNB-19 CNS),growth (U251 CNS),growth (PC-3 prostate) [%],growth (SK-MEL-5 melanoma),growth (UACC-62 melanoma),growth (LOX IMVI melanoma),growth (SK-MEL-28 melanoma),growth (SK-MEL-2 melanoma),growth (EKVX NSCLC) [%],growth (SN12C renal),growth (UO-31 renal),growth (TK-10 renal),growth (ACHN renal),growth (CAKI-1 renal),growth (CCRF-CEM leukemia),growth (MOLT-4 leukemia),growth (A498 renal)
CCOC(=O)c1c(C)nc2c(c1N)C(=O)C(=O)N2CCc1ccc(OC)c(OC)c1,33.3%,39.6%,67%,84.8%,57.7%,58.9,44.9%,64.8%,76.9%,80.9%,75.5%,57.6,89.1%,57.5%,70.8%,74%,60.2%,75.1%,57.3%,–
C=CCNc1ccc2c3c(cccc13)C(=O)N(CC=C)C2=O,97.4%,105%,90.4%,100%,103%,69.3,88.9%,75.8%,92%,103%,116%,99.2,97.6%,71.5%,–,84.3%,72.9%,83%,93.8%,89.7%
C#CC#CC#CC#CC#CC#CC#CC#CC[C@@H]1OC[C@H](COC(=O)O[C@@H](C(=O)O[C@H]2C[C@@]3(O)[C@@H](OC(=O)c4ccccc4)[C@@H]4[C@]5(OC(C)=O)CO[C@@H]5C[C@H](O)[C@@]4(C)C(=O)[C@H](OC(C)=O)C(=C2C)C3(C)C)[C@@H](NC(=O)c2ccccc2)c2ccccc2)O1,98.8%,4.07% (active),34.9%,38.1%,28.5%,26.1,48.7%,35%,34.3%,52.2%,44.2%,65.8,38.6%,99.6%,–,79.3%,71%,13.8%,30.9%,21.3%
Cc1ccc(C2(C)NC(=O)N(CC(=O)Nc3cccc(C)c3)C2=O)cc1 (centres undefined),94.4%,96.6%,77.1%,102%,99.1%,60.1,98.3%,84%,96.3%,107%,84.9%,101,100%,82%,–,98.6%,112%,112%,80.4%,123%
Nc1ncnc2c1N=C(c1ccc([N+](=O)[O-])cc1)CC(c1ccc3c(c1)OCO3)N2 (centres undefined),103%,97.3%,69.1%,83.6%,89%,72.6,80.2%,77.9%,85.3%,108%,59.6%,86,102%,55.7%,107%,88.3%,89.6%,65%,84.1%,–
CC(C)(C)CC(C)(C)Nc1c(-c2c(O)c3ccccc3oc2=O)nc2sccn12,100%,97%,108%,97%,97.7%,92.6,96.9%,90.7%,99.7%,102%,96.8%,105,93.5%,83.6%,90.5%,99.8%,92.8%,92.2%,101%,–
O=C1OCC2=C1C(c1cccc(F)c1)c1cc3c(cc1N2CCO)CCC3 (centres undefined),7.86% (active),5% (active),29.6%,23.9%,14.3%,24.2,-1.4% (active),42%,16.2%,54.7%,27%,40.9,26.7%,37.8%,–,22.8%,32.5%,5.27% (active),11.4%,5.8% (active)
C=C(c1ccc(OC)c(/C=C/C(=O)c2cc(OC)c(OC)c(OC)c2)c1)c1cc(OC)c(OC)c(OC)c1,-21.6% (active),0.495% (active),49.8%,-3.73% (active),-49.3% (active),31.5,-69.3% (active),-70% (active),-87.3% (active),-77.3% (active),3.16% (active),15,-13.9% (active),-85.6% (active),–,-79.9% (active),24.6%,17.9%,12%,-23.5% (active)
COc1cc2c(c(OC)c1OC)CCC(c1cccc(NC(=O)c3cccc(Cl)c3)c1)O2 (centres undefined),83.6%,73.7%,85.6%,91.8%,91.1%,66.6,79.6%,68.1%,96.2%,92.1%,95.7%,85.9,92%,64.2%,–,90.7%,97.9%,78.2%,57.9%,63.9%
COc1ccc(-c2ccc(-c3ccc(C(=N)N)o3)o2)cc1,-7.49% (active),-9.08% (active),43.6%,15.5%,-29.3% (active),25.5,25.6%,-61.1% (active),-58.1% (active),71.1%,54%,58.4,-23.9% (active),45.5%,61.9%,41.6%,34.4%,5.45% (active),27.7%,–
COc1cc2c(cc1-c1c(C)noc1C)ncc1nc(C3CCOCC3)n(C3CCC(OC(F)F)CC3)c12 (centres undefined),33.2%,25.9%,12.9%,75.3%,75.8%,44.8,27.2%,25.4%,24%,71.1%,63.5%,60.9,79.8%,14.5%,–,54.2%,42.6%,58.9%,68.6%,41.7%
C=C(C[n+]1ccccc1)[C@@H]1CC[C@]2(C(=O)OC)CC[C@]3(C)[C@H](CC[C@@H]4[C@@]5(C)CCC(=O)C(C)(C)[C@@H]5CC[C@]43C)[C@@H]12,104%,78%,83.9%,73.8%,82.8%,68,80.2%,51.8%,93.7%,69%,89%,93.4,87.8%,86.4%,102%,95.4%,83.5%,82.6%,78.9%,–
Nc1ncc(-c2ccc3ncnc(N4CCc5cc(F)c(Cl)cc54)c3c2)cc1C(F)(F)F,17.9%,20.4%,-14.3% (active),46.1%,47.8%,25.2,37.8%,20.4%,12.7%,38.3%,27.7%,14.8,24.8%,-2.54% (active),9.32% (active),17.2%,-8.15% (active),–,8.68% (active),-50.2% (active)
Cn1ccnc1C(=O)/C=C/c1ccc(CC(=O)Nc2cc(F)c(F)c(F)c2)cc1,9.67% (active),10.7%,-3.33% (active),20.3%,8.83% (active),26.1,62.5%,43.9%,-3.99% (active),93.5%,99.6%,32.3,13.2%,31.7%,47.8%,45.9%,31.4%,8.15% (active),6.4% (active),–
CNC1=C([N+](=O)[O-])C(c2ccc(OC)cc2)C(C#N)=C(c2ccc[nH]2)O1 (centres undefined),106%,107%,88.6%,97%,101%,97.1,98.2%,91.8%,99%,108%,108%,99.7,97.1%,89.3%,117%,105%,92.6%,43.1%,108%,–
CCOC(=O)c1c(C)n2c(=O)cc(C)c3c(OC(C)=O)c(OC(C)=O)cc1c32,41.2%,102%,74.1%,72%,50.9%,59.2,50.3%,76.2%,42.4%,64.7%,87%,93.1,74.3%,71%,–,58.3%,72.2%,3.61% (active),19.3%,116%

# From PubChem BioAssay (NCI)
